# Paper PMC4336329 (PLoS ONE, 2015)
# Screen size: about 310,000 compounds; about 2,200 (0.71%) showed an effect of 50% or more. The effect is printed as a negative number. The list comes from a sample in which strong results are over-represented; it also holds similar structures and randomly drawn compounds.
# Target: human ether-à-go-go-related gene (hERG) potassium channel (human, UniProt Q12809)
# Test: primary screen, population patch clamp on CHO cells stably expressing hERG; higher = less effect of the substance
# Procedure: Briefly, Chinese hamster ovary (CHO) cells stably expressing the hERG channel were dislodged from tissue culture flasks and dispensed into PPC plates. […] During the recording, background leak currents were estimated by a 100 ms step to -80 mV from an initial holding potential of -70 mV and subtracted from the subsequent current measurement. The campaign was conducted in two phases using slight differences in recording protocol. In the first phase, the initial voltage pulse used a 100 ms step to -30 mV from a holding potential of -70 mV, a 2 s conditioning step to +25 mV, and a 2 s test step to -30 mV. During the second phase of the screen, the potential during the conditioning step was raised to +45 mV. In both phases of the campaign, a secondary voltage pulse was applied using the same parameters as the second phase initial pulse. The initial and secondary pulses were applied in the absence of compound, and upon application of 1 μM and 10 μM test concentrations. Small molecule effects on hERG current density were quantified by […].
# human ether-à-go-go-related gene (hERG) potassium channel, sequence (Q12809 whole entry, looked up): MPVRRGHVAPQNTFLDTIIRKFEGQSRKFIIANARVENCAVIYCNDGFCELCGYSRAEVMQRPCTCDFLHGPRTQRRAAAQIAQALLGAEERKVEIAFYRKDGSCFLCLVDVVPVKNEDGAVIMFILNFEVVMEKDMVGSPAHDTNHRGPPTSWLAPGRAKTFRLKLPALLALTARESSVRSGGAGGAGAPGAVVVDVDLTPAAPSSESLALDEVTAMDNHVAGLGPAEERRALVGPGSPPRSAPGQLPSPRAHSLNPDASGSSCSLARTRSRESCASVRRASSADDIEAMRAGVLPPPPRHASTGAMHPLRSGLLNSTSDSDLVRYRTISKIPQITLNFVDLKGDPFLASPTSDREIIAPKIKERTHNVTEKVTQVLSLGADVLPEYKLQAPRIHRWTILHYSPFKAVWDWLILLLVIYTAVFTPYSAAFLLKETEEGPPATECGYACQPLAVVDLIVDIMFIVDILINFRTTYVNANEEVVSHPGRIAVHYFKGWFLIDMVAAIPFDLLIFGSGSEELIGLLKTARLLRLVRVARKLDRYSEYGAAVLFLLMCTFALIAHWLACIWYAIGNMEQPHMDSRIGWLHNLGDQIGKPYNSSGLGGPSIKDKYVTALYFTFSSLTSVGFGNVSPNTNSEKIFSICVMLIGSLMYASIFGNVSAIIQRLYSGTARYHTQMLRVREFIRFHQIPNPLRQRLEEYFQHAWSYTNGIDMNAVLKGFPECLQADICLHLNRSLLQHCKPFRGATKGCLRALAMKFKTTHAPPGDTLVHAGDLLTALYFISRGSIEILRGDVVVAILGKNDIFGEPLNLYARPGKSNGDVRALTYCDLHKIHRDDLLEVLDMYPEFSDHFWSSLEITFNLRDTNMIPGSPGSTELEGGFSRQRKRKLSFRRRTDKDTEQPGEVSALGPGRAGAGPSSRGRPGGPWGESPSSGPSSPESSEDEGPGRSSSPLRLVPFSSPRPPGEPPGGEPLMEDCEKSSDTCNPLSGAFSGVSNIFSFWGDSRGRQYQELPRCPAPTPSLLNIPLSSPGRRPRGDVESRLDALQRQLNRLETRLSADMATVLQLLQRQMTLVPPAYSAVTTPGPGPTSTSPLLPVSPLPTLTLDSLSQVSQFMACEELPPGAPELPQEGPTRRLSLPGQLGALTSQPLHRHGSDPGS
row,Structure (SMILES),"hERG current change (%, negative = inhibition) at 1uM"
1,COC(=O)c1[nH]c2ccccc2c1NC(=O)CN1CCN(C/C=C/c2ccccc2)CC1,-84.4%
2,Cc1ccc(NC(=S)NNC(=O)Cn2nc(C(F)F)cc2C(F)F)cc1,13.6%
3,Clc1ccc(-c2nnc(NC3=NCCCCC3)o2)cc1,10%
4,CCN1CCCC(OC(=O)Nc2ccccc2)C1 (centres unmarked),6.59%
5,COc1ccccc1NC(=O)CN1CCN(CC(=O)Nc2ccc(F)cc2)CC1,-87.4%
6,O=C(CSc1nc(-c2ccccc2)cc(=O)[nH]1)Nc1ccc(F)c(F)c1,12.9%
7,COc1ccc(/C=N\NC(=O)c2ccccc2F)cc1COc1ccc(F)cc1,16.6%
8,COc1ccc(-c2noc(CCC(=O)NCCCN3CCC(C)CC3)n2)cc1,9.03%
9,COc1cccc(N2CCN(S(=O)(=O)c3c(C)[nH]c(C)c3C(=O)N3CCCCC3)CC2)c1,15.2%
10,COc1ccc(C(=O)C2CCCN(Cc3cccn3-c3ccccn3)C2)cc1F (centres unmarked),-87.1%
11,COc1cccc(C(=O)C2CCCN(C/C=C/c3ccccc3OC)C2)c1 (centres unmarked),-2.82%
12,Cc1ccc2oc(C(=O)Nc3ccc(S(=O)(=O)Nc4onc(C)c4C)cc3)cc(=O)c2c1,15.4%
13,CN(Cc1ccccn1)C(=O)C1CCC(=O)N(Cc2cccc(F)c2)C1 (centres unmarked),8.55%
14,COc1ccc(CC2(CO)CCN(Cc3cnn(C)c3C)CC2)cc1,6.81%
15,CCOC(=O)C1(Cc2ccccc2)CCN(Cc2cccn2-c2nccs2)CC1,-69.8%
16,Cc1oc(-c2cccc(Cl)c2)nc1CN1CCC(C(=O)NCCCN2CC(C)CC(C)C2)CC1 (centres unmarked),13.9%
17,CCN(CC1CCCO1)C(=O)c1cc(COc2ccccc2SC)on1 (centres unmarked),-58.9%
18,Cc1ccc(S(=O)(=O)Nc2ccc3c(c2)nc(CCN2CCOCC2)n3C)cc1,6.29%
19,COc1cccc(NC(=O)Nc2nnc(-c3ccccc3SCc3ccccc3)s2)c1,2.04%
20,COC(=O)c1cc(C(=O)OC)cc(N2C(=O)CC(NNC(=O)c3ccccc3Br)C2=O)c1 (centres unmarked),4.08%
21,CCOC(=O)C1=C(CSc2nc(-c3ccccc3)ccc2C#N)OC(N)=C(C#N)C1c1cccnc1 (centres unmarked),-6.76%
22,CN(C)C=O.Cc1cccc(-n2nnnc2SCC(=O)N(CC(C)C)c2c(N)n(CC(C)C)c(=O)[nH]c2=O)c1,4.9%
23,CC(=O)c1c(C)[nH]c(C(=O)OCC(=O)Nc2ccc(Cl)c(S(=O)(=O)N(C)C)c2)c1C,-2.69%
24,c1ccc2c(c1)OCCOCCOCCOCCOc1ccccc1OCCOCCOCCO2,-11.5%
